Test results published in PubChem BioAssay (NCATS).
Records with an inconclusive call do not appear. Calls of active or inactive are those of the source. Unless noted, calls come from the whole dose curve; as a rule, active = well fitted curve in the direction sought with a large enough effect; inconclusive = small, poorly fitted or top-dose-only effect, or another doubt; inactive = no such curve, though single readings can be large; an effect the other way counts as inactive or inconclusive.

Legend:
[1] = Cell Viability - LYMP2-008 (AID 980); conditions: LYMP2-008 lymphoblastoid cell viability, qHTS; series mostly up to 92.2 µM;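 note: cells exposed to compound for 24 h at 37 °C; nearly all actives have a fitted effect of over 60% in size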
In short: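 qHTS, human lymphoblastoid line, 2500 cells/well; 5 hr preincubation, 24 hr compound, 37 C. CellTiter-Glo ATP luminescence. AC50 via Hill equation. Tetraoctylammonium bromide positive control.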

[2] = Cell Viability - LYMP2-010 (AID 981); conditions: LYMP2-010 lymphoblastoid cell viability, qHTS; series mostly up to 92.2 µM; note: nearly all actives have a fitted effect of over 55% in size
In short: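 Luminescent ATP signal (CellTiter-Glo) served as the viability read-out. Cells of the human lymphoblastoid line were treated with compound over a concentration range for 24 hours at 37 C, and AC50 values came from Hill-equation modeling.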

[3] = Cell Viability - LYMP2-016 (AID 984); conditions: LYMP2-016 lymphoblastoid cell viability, qHTS; series mostly up to 92.2 µM; note: nearly all actives have a fitted effect of over 55% in size
In short: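 Acute toxicity in a Coriell human lymphoblastoid line is scored as loss of intracellular ATP over 24 h of treatment in complete medium. CellTiter-Glo signal is fitted across concentrations with the Hill equation to give AC50.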

[4] = Cell Viability - LYMP2-018 (AID 985); conditions: LYMP2-018 lymphoblastoid cells, viability (qHTS); series mostly up to 92.2 µM;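 note: compound exposure lasted 24 hr at 37 °C; nearly all actives have a fitted effect of over 50% in size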
In short: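 Luminescent ATP signal (CellTiter-Glo, read after 30 min at room temperature) reports viable cells after 24 hr compound treatment at 37 C. Concentration-response data were fitted to the standard Hill equation for AC50.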

[5] = Cell Viability - LYMP1-002 - Assay at 24 hr (AID 993); conditions: LYMP1-002 lymphoblastoid cells viability; series mostly up to 92.2 µM
In short: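 Cells plated 2500/well, 5 hr 37 C; compounds added, 24 hr 37 C; CellTiter-Glo added, 30 min RT; luminescence read. Tetraoctylammonium bromide positive control. Hill-equation AC50.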

[6] = Cell Viability - LYMP1-002 - Assay at 40 hr (AID 994); conditions: LYMP1-002 lymphoblastoid cell viability; series mostly up to 92.2 µM; note: nearly all actives have a fitted effect of over 60% in size
In short: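 Luminescent ATP signal served as the viability readout, with decreases taken as toxicity. Cells were treated with compounds across a concentration range for 40 hours at 37 C, and AC50 values came from standard Hill modeling.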

[7] = biological target: Cytochrome P450 2C9 (Homo sapiens) (UniProt P11712); assay: qHTS Assay for Inhibitors and Substrates of Cytochrome P450 2C9 (AID 883); conditions: recombinant CYP2C9, luciferin-H luminescence, 60 min; series mostly up to 11.4 µM; note: nearly all actives have a fitted effect of over 60% in size
Sequence of Cytochrome P450 2C9 (Homo sapiens) (P11712 whole entry, looked up): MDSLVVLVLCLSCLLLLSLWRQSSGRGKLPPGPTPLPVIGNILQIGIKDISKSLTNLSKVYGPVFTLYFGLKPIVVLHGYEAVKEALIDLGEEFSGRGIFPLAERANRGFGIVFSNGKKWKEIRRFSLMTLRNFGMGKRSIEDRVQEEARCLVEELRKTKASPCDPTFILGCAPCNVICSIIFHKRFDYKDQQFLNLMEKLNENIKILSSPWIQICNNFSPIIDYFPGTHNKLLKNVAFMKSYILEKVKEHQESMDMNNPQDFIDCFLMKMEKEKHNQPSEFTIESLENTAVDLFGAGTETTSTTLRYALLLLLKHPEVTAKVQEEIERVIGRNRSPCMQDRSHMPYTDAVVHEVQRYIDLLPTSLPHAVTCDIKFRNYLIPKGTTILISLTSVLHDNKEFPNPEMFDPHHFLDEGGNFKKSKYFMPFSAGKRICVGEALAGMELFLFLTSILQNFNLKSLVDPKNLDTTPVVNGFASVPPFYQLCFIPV
In short: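 Human CYP2C9 (10nM) with Luciferin-H at 100uM (its KM) in 25mM KPO4; compound preincubated 10 min at 37C, then NADPH regeneration for 60 min at 37C. Luciferin read by luminescence after detection reagent; normalized to 57uM sulphaphenazole as full inhibition.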

[8] = biological target: Cytochrome P450 2C19 (Homo sapiens) (UniProt P33261); assay: qHTS Assay for Inhibitors and Substrates of Cytochrome P450 2C19 (AID 899); conditions: recombinant CYP2C19, luciferin-H EGE luminescence; series mostly up to 11.4 µM; note: nearly all actives have a fitted effect of over 60% in size
Sequence of Cytochrome P450 2C19 (Homo sapiens) (P33261 whole entry, looked up): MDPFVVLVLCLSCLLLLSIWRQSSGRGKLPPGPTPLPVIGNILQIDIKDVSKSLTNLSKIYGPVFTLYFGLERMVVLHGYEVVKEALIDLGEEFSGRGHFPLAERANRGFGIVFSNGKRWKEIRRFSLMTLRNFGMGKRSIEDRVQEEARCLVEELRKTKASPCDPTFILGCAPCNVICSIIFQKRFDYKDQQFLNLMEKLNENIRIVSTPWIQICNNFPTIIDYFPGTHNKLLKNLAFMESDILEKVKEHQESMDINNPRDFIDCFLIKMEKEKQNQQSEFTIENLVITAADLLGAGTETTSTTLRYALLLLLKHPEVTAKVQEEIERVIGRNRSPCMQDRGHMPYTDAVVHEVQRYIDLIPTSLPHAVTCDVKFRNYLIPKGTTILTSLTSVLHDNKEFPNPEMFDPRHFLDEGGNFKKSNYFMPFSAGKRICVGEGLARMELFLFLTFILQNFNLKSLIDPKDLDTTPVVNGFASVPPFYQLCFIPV
In short: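 5 nM human CYP2C19 with 10uM Luciferin-H EGE (at KM) in 50mM KPO4, compound preincubated 10 min at 37C, then NADPH regeneration for 60 min at 37C. Luciferin read by luminescence after detection reagent; normalized to 57uM ketoconazole as full inhibition.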

[9] = biological target: Guanine nucleotide-binding protein G(i) subunit alpha-1 (Homo sapiens) (UniProt P63096); assay: qHTS Assay for Inhibitors of RGS12 GoLoco Motif Activity (Green Fluorophore) (AID 879); conditions: Galphai1/FITC-RGS12 GoLoco peptide, fluorescence polarization; series mostly up to 57.1 µM;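 note: negative values mean loss of peptide binding seen as reduced polarization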
Sequence of Guanine nucleotide-binding protein G(i) subunit alpha-1 (Homo sapiens) (P63096 whole entry, looked up): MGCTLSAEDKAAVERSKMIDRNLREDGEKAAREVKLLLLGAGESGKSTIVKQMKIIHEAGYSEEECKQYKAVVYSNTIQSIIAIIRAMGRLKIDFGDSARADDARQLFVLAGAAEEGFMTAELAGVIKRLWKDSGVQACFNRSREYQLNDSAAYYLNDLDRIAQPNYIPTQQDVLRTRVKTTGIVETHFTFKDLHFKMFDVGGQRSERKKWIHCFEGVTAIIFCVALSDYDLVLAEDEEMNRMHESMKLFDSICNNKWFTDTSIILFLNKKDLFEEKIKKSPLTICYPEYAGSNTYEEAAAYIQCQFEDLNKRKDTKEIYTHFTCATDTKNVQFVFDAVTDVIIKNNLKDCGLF
In short: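 Fluorescence polarization assay: 50 nM Gαi1 with 10 nM FITC-labeled RGS12 GoLoco peptide in 10 mM Tris pH 7.5, 150 mM NaCl, 0.1 mM GDP, 0.05% NP40, 10 min at room temperature with compound.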

[10] = qHTS Assay for Identification of Small Molecule Antagonists for NFkB Signaling Pathway (AID 895; active = well fitted inhibition curve with a large enough effect in the signal ratio, with a control signal flat, not every such curve was filed as active; the % refers to the signal ratio); conditions: NFkB beta-lactamase reporter cells, FRET ratio 460/530, stimulated with 10 pM TNF alpha; series mostly up to 38.3 µM
In short: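 ME-180 NFkB-bla cells (beta-lactamase under NFkB response element), plated overnight, treated with compound then 10 pM TNF alpha (about EC50) for 5 hrs at 37 C. LiveBLAzer FRET read at 460/530 nm emission, 405 nm excitation.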

[11] = biological target: Pyruvate kinase PKM (Homo sapiens) (UniProt P14618); assay: qHTS Assay for Activators of Human Muscle Pyruvate Kinase (AID 954; active = well fitted curve in the direction sought with a large enough effect, not every such curve was filed as active); conditions: purified human muscle pyruvate kinase, luciferase-coupled luminescence, 1 h; series mostly up to 57.5 µM
Sequence of Pyruvate kinase PKM (Homo sapiens) (P14618 whole entry, looked up): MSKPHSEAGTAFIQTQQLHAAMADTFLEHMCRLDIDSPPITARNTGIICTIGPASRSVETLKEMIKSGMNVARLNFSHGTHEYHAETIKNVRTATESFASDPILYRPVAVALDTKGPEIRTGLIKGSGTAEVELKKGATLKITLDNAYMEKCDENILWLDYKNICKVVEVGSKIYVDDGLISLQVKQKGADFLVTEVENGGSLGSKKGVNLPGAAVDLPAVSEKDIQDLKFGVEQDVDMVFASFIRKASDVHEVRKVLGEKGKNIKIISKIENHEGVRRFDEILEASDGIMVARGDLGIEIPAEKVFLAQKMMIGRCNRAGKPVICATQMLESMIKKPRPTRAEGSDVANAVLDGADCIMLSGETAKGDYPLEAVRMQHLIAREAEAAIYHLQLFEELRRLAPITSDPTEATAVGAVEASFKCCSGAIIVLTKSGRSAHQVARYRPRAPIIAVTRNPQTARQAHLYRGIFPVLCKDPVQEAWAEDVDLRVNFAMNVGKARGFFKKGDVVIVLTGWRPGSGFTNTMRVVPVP
In short: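 Human PKM2 activity is measured as ATP generation, detected by luciferase-coupled luminescence. The enzyme (0.1 nM) acts on 0.5 mM PEP and 0.1 mM ADP for 1 h at ambient temperature; data are normalized to uninhibited and full-inhibition wells.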

[12] = biological target: Alpha-galactosidase A (Homo sapiens) (UniProt P06280); assay: Counterscreen for Glucocerebrosidase Inhibitors: qHTS Assay for Human alpha-Galactosidase at pH 4.5 (AID 992); conditions: purified enzyme, fluorogenic substrate; series mostly up to 76.9 µM
Sequence of Alpha-galactosidase A (Homo sapiens) (P06280 whole entry, looked up): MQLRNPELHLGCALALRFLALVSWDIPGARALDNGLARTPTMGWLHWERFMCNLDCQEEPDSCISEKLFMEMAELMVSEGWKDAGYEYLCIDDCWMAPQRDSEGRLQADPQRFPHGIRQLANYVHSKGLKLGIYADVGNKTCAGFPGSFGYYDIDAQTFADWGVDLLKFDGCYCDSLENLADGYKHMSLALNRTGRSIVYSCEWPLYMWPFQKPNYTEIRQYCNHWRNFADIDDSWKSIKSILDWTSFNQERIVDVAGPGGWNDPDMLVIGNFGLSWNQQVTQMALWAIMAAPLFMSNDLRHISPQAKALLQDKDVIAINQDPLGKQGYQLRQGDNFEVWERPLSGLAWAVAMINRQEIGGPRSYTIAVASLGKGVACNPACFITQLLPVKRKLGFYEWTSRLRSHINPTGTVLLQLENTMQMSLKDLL
In short: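 Quantitative HTS: compounds tested from 0.7 nM up to 77 uM against 2 nM enzyme with 80 uM 4-MU alpha-D-galactopyranoside. The 20 min room-temperature reaction is stopped with 1M NaOH/1M glycine, pH 10.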

[13] = biological target: alpha-glucosidase (Oryza sativa, rice) (UniProt Q653V4); assay: Counterscreen for Glucocerebrosidase Inhibitors: qHTS Assay for Rice alpha-Glucosidase at pH 5.0 (AID 997); conditions: rice alpha-glucosidase enzyme activity; series mostly up to 76.9 µM
In short: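 Rice alpha-glucosidase (4 nM final) with 400 uM 4-methylumbelliferyl-alpha-D-glucopyranoside in citrate buffer pH 5.0, 20 min at room temperature, stopped at pH 10; fluorescence 365/440 nm, compounds 0.7 nM–77 uM, AC50 from Hill fits.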

Measured: Potency

O=C(O)c1cc(N=Nc2ccc([N+](=O)[O-])cc2)ccc1O
inactive: [1] | [2] | [3] | [4] | [5] | [6]

COc1ccc2cc1Oc1ccc(cc1)C[C@H]1c3cc(c(OC)cc3CCN1C)Oc1c(OC)c(OC)cc3c1[C@@H](C2)N(C)CC3
inactive: [7] | [8]

Cc1cn([C@H]2C[C@H](N=[N+]=[N-])[C@H](CO)O2)c(=O)[nH]c1=O
inactive: [9] | [10] | [11] | [12] | [13]
